Source: PubChem BioAssay AID1903 (Southern Research Specialized Biocontainment Screening …, 2009)
Values joined by “and” are separate entries in the source; they are usually repeats but may differ in a detail not shown here. Identical values can stand only once. Out of some 310,000 compounds screened, about 1,200 (0.39%) were called active. How the calls were made is not given here. Only a sample is shown. Results with a measured potency or affinity are listed apart.

biological target: Large T antigen (Simian virus 40) (UniProt P03070); assay: SV40 large T antigen inhibitors, biochemical (AID 1903); conditions: SV40 large T antigen ATPase/helicase inhibition assay; at 20 µM; stronger effect = higher value
Sequence (P03070 whole entry, looked up): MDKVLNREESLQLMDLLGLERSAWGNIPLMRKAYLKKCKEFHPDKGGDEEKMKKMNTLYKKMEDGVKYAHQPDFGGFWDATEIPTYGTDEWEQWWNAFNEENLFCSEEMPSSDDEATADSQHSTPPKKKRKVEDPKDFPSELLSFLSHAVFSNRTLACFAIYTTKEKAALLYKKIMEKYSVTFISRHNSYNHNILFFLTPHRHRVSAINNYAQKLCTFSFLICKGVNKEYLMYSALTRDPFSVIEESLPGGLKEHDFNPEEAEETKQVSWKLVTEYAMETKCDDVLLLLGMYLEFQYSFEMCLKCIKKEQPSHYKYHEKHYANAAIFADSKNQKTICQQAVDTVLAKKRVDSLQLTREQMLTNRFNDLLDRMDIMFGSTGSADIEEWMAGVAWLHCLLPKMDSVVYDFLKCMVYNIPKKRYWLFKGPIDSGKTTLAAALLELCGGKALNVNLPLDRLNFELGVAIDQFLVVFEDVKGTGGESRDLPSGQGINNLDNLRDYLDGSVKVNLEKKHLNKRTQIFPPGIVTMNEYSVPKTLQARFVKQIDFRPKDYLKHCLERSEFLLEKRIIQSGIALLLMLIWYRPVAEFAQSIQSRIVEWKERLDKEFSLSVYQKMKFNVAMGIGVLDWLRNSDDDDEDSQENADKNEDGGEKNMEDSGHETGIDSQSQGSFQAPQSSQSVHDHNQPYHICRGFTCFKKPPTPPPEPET

inhibition, inactive:
O=C1c2c(O)cc(O)cc2O[C@H](c2ccc(O)c(O)c2)[C@H]1O 7.35%, O=C1c2c(O)cc(O)cc2O[C@H](c2ccc(O)c(O)c2)[C@@H]1O 5.87%, O=C(O[C@@H]1Cc2c(O)cc(O)cc2O[C@@H]1c1cc(O)c(O)c(O)c1)c1cc(O)c(O)c(O)c1 -0.22%, Oc1cc(O)c2c(c1)O[C@H](c1ccc(O)c(O)c1)[C@H](O)C2 37.1%, COc1cc(C(=S)N2CCOCC2)cc(OC)c1OS(=O)(=O)c1ccc(C)cc1 3.46%, Cc1csc(Sc2ccc([N+](=O)[O-])cc2C(=O)OCC(=O)NC2CCCC(C)C2C)n1 (configuration not stated) 16.8%, CC(C)C(=O)NNC(=O)c1csc(CS(=O)(=O)c2ccc(Cl)cc2)n1 9.42%, Cc1cnc(C(=O)NC2CCSc3ccccc32)cn1 (configuration not stated) 9.84%, CC(C)[C@@H]1CC[C@@H](C)c2c(-c3ccccc3)n[nH]c21 -1.85%, COc1ccc2c(c1O)-c1ccccc1CCN(C)C2 20.8%, COc1c(O)ccc2c1CN1CCc3cc4c(cc3C1C2)OCO4 (configuration not stated) 58.7%, CN1CCc2cccc3c2[C@@H]1Cc1ccc(O)c(O)c1-3 39.9%, CN1CCc2cc3c(c4c2[C@H]1[C@H](O)c1ccccc1-4)OCO3 14.8%, COc1cc2c(cc1OC)C(Cc1ccc(O)cc1)N(C)CC2 (configuration not stated) 2.71%, CN1CCC(=C2c3ccccc3C(O)c3ccccc32)CC1 (configuration not stated) 5.26%, CCC(C)NCCC(=O)Nc1ccc(Cl)c(S(=O)(=O)Nc2ccc(Cl)cc2)c1 (configuration not stated) 7.37%, O=C(Nc1cccc(-c2nn[nH]n2)c1)c1ccc(Cl)s1 8.59%, Cc1cc(C(=O)Nc2cccc(C(=O)O)c2)c(C)o1 4.39%, CC(C)(C)c1cc(N)n(-c2ccc(C(=O)O)cc2)n1 11.4%, C/C(CC(=O)Nc1ccc(N(C)C)cc1)=N\NC(=O)c1ccc(C(C)(C)C)cc1 9.71%, CCC(=O)N/N=C(\C)CC(=O)Nc1ccc2ccccc2c1 11.7%, C/C(CC(=O)Nc1ccc(N(C)C)cc1)=N\NC(=O)c1ccc(F)cc1 29.8%, C/C(CC(=O)Nc1ccc(N(C)C)cc1)=N\NC(=O)c1ccccn1 28.2%, C/C(CC(=O)Nc1ccccn1)=N\NC(=O)c1ccc2ccccc2c1 -45.2%, COc1ccc(NC(=O)C/C(C)=N/NC(=O)c2cnccn2)cc1 -3.03%, Cc1ccc(N(Cc2ccc(C(=O)Nc3c(C)n(C)n(-c4ccccc4)c3=O)cc2)S(C)(=O)=O)cc1C 9.36%, O=C1[C@@H]2Cc3c([nH]c4ccccc34)C(c3ccccc3)N2C(=O)CN1CCO (some centres not stated) 9.64%, CCC(C)NC(=O)CCc1nnc2ccc(N3CCC(C)CC3)nn12 (configuration not stated) 6.91%, O=S(=O)(O)c1cccc(N=Nc2c(O)ccc3ccccc23)c1 7.77%, Oc1ccc(Cl)cc1N=Nc1ccccc1 8.08%, Cc1ccc(N=Nc2ccc(N)cc2C)c(S(N)(=O)=O)c1 10.1%, Nc1cc(S(=O)(=O)O)cc([N+](=O)[O-])c1O 23%, C#CCOCCOCCOCCNc1nc(N2CCN(C(=O)C([C@@H](C)CC)n3cc(C(N)Cc4ccc(O)cc4)nn3)CC2)nc(N2CCN(C(=O)[C@H](CCC(=O)O)n3cc(C(N)Cc4ccc(O)cc4)nn3)CC2)n1 (some centres not stated) 18.6%, CN(CC(=O)Nc1ccc(Cl)cc1)CC(=O)Nc1ccc(F)c(F)c1F -109%, O=C(NCc1ccccn1)C1CCCN(S(=O)(=O)c2cccc3nsnc23)C1 (configuration not stated) 9.56%, O=C(c1ccc(Oc2ccc(C(F)(F)F)cc2[N+](=O)[O-])cc1)N1CCOCC1 1.7%, O=C(Nc1cccc(Br)c1)c1ccc(CN2CCc3ccccc3C2)cc1 6.55%, Nc1nc(Nc2ccccc2)nc(N2CCOCC2)c1[N+](=O)[O-] 0.42%, CCOC(=O)c1cc(CC)sc1N 14.6%, Nc1sc(-c2ccccc2)cc1C(=O)O 4.81%, COC(=O)c1cc(-c2ccccc2)sc1N 11.1%, CCOC(=O)c1cc(-c2ccccc2)sc1N 6.85%, CC(OC(=O)c1oc2ccccc2c1CSC1CCCCC1)C(=O)NC(N)=O (configuration not stated) 6.96%, Cc1[nH]c2ccc(C(=O)NCCCN3CCN(C)CC3)cc2c1C 15.6%, O=C(/C=C/c1ccccc1)N1CCN(c2ccc([N+](=O)[O-])c(N3CCOCC3)c2)CC1 9.06%, CC(=O)N1CCN(c2ccc(NCc3ccccc3)cc2)CC1 8.55%, Cc1ccc(CNc2ccc(N3CCOCC3)cc2)s1 14.2%, CC(=O)N1CCN(c2ccc(NCc3ccc(C)cc3)cc2)CC1 14.1%, CCc1ccc(CNc2ccc(N3CCN(C(C)=O)CC3)cc2)cc1 9.55%, COc1ccc(CNC(=O)CCCn2nc(C)c3c(C)n(-c4ccccc4)nc3c2=O)cc1 12.9%, CCOc1ccccc1-c1noc(CCC(=O)Nc2cccnc2)n1 10.5%, C=C(C)COc1ccc(-c2n[nH]c(C)c2-c2ccc(OC)c(OC)c2)c(O)c1 13.9%, COc1ccc(-c2c(-c3ccc(OCC(=O)NN)cc3O)n[nH]c2C)cc1OC 5.82%, N#C[C@H]1C2OC2c2ccccc2N1C(=O)c1ccccc1 (some centres not stated) 3.71%, O=c1cc(CO)oc(CN2CCN(c3ccccc3)CC2)c1O 3.29%, COc1ccc(Cl)cc1NC(=S)Nc1cccnc1 5.19%, CC(=O)O[C@]1(C(C)=O)CC[C@H]2[C@@H]3C=C(C)C4=CC(=O)CC[C@]4(C)[C@H]3CC[C@@]21C 24.3% and 8.14%, CC(=O)O[C@]1(C(C)=O)CCC2C3C=C(C)C4=CC(=O)CC[C@]4(C)C3CC[C@@]21C (some centres not stated) 6.68%, CC(=O)O[C@]1(C(C)=O)CC[C@H]2[C@@H]3C[C@H](C)C4=CC(=O)CC[C@]4(C)[C@H]3CC[C@@]21C 21.1% and 1.31%, Cc1ccccc1NC(=O)CN1C(=O)COc2ccc(S(=O)(=O)N3CCCC3)cc21 2.93%, O=C(Nc1ccncc1)Nc1ccc(Cl)cc1 10.4%, Cc1cc(C(=O)NCc2ccco2)c2cc(F)ccc2n1 5.22%, CCCCn1c(N)c(N(CCC(C)C)C(=O)c2cc(-c3ccco3)nc3ccccc23)c(=O)[nH]c1=O 28.5%, CCOc1ccc(C(=O)NC2CC(=O)N(c3ccc4c(c3)OCCO4)C2)cc1 (configuration not stated) 30.1%, O=C(/C=C/c1ccc(Cl)cc1)c1ccc([N+](=O)[O-])o1 34.3%, COc1ccc(/C=C/C(=O)c2ccc([N+](=O)[O-])o2)cc1 2.57%, Cc1ccc(/C=C/C(=O)c2ccc([N+](=O)[O-])o2)cc1 24.6%, COc1ccc(/C=C/C(=O)c2ccc([N+](=O)[O-])o2)cc1OC 17.4%, Cc1cccc(/C=C/C(=O)c2ccc([N+](=O)[O-])o2)c1 27.2%, Cc1cccc(NC(=O)c2ccc([N+](=O)[O-])o2)c1C -1.78%, CC(=O)CC1(C)OC(N)=C(C#N)C1(C#N)C#N (configuration not stated) 5.62%, N#Cc1ccc(C(=O)Nc2cc(-c3ccccc3)nn2-c2ccccc2)cc1 2.51%, Cc1cc(-c2sccc2C)nc(-n2cccc2)n1 1.14%, O=C1Nc2ccccc2Nc2ccccc21 0.33%, Cc1ccc(N=C2CCCCCN2C)c(C#N)c1 15.4%, CCN(CC)CCC(=O)N1c2ccccc2CCc2ccc(NC(=O)OC)cc21 6.36%, COC(=O)/C(=C\Nc1ccc(Cl)cc1Cl)NC(=O)c1ccc(Cl)cc1Cl 6.46%, COc1ccc(/C=C2/SC(=S)N(n3c(C)ccc3C)C2=O)cc1 12.7%, NNC(=O)c1ccc(CSc2cccc3cccnc23)cc1 8.28%, O=C(CSc1cccc2cccnc12)N/N=C/c1cccc(O)c1 3.2%, O=C(CSc1cccc2cccnc12)N/N=C/c1ccc(F)cc1 5.35%, O=C(CSc1cccc2cccnc12)N/N=C/c1ccncc1 13.8%, COc1ccc(/C=N/NC(=O)COc2cccc3cccnc23)cc1OC 16.2%, O=C(COc1cccc2cccnc12)N/N=C/c1ccccc1O 0.79%, COc1cccc(/C=N/NC(=O)CSc2cccc3cccnc23)c1 14.4%, O=C(N/N=C/c1ccccc1Br)c1ccc(CSc2cccc3cccnc23)cc1 8.68%, COc1ccc(NC(=O)CN(C)C(=O)Cc2ccc3c(c2)OCCO3)cc1 4.23%, CSCC(=O)N1CCc2ccc(NC(=O)c3ccccc3Cl)cc2C1 3.34%, COc1ccccc1NC(=O)CCS(=O)(=O)c1cc2c(cc1Cl)NC(=O)CO2 -2.36%, Cn1nc(C(=O)NC2=NCCS2)ccc1=O 16.5%, CC1(C)CC(NC(=O)COc2ccc3ccccc3c2)CC(C)(C)N1 12.2%, COc1ccc(NC(=O)CSc2nc3sc(C)cc3c(=O)n2C)cc1 8.62%
